# Reference: publication PMC7862700, “An all-to-all approach to the identification of sequence-specific readers for epigenetic DNA modifications on cytosine”
# Assays:
# Assay in all cases: DAPPL (digital affinity profiling via proximity ligation, sequencing); 10 mM Tris-HCl pH 7.5, 50 mM NaCl, 1 mM DTT, 4% glycerol, room temperature, 30 min; GST-TFs on glutathione beads, 16-mer random dsDNA library, 0.1% formaldehyde crosslink after washing; high values mean tight binding
# FEV = molecular target: T1, FEV (Homo sapiens, UniProt Q99581 1-238); conditions: protein: recombinant; tags: N-terminal GST; dsDNA, one strand shown
# T1 sequence: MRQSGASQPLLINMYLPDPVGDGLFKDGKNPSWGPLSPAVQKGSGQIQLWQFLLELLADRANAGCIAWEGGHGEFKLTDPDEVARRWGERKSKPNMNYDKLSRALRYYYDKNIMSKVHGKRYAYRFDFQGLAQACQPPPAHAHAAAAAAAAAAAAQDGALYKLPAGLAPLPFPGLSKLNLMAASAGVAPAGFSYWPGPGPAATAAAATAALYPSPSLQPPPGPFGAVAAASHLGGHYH
# Outline: (§1)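 Binding signal is defined as a hexamer's read frequency for one factor over its frequency for the tag-only sample. To obtain reads, GST-fused human transcription factors were expressed in yeast, captured on glutathione beads, barcoded with DNA and pooled with that sample. Pools met 200 nmole of a 16-mer random double-stranded DNA library in Tris/NaCl/DTT/glycerol buffer for 30 min at room temperature before washing, 0.1% formaldehyde crosslinking, proximity ligation (BsaI/T4 ligase, 1 h, 37 °C), PCR and Illumina NextSeq500 sequencing.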
# ETV5 = ETV5 (Homo sapiens, UniProt P41161 1-510); conditions: protein: recombinant; tags: N-terminal GST; dsDNA, one strand shown
# ETV5, sequence (P41161 whole entry): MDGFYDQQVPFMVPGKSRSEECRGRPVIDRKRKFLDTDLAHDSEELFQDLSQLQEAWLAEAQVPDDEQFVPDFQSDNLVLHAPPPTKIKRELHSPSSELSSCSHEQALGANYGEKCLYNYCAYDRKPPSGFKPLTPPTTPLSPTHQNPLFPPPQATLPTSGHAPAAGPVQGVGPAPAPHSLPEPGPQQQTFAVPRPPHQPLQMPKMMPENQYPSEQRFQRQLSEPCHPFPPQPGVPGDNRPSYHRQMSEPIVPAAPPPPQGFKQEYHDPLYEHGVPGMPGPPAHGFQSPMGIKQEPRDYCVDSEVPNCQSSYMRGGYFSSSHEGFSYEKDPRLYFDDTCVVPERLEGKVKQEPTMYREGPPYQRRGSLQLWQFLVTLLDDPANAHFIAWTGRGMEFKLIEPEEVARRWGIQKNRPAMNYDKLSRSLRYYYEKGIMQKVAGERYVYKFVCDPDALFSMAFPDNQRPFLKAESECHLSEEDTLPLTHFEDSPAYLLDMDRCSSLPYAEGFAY
# Outline: as §1
# HSF1 = HSF1 (Homo sapiens, UniProt Q00613 1-529); conditions: protein: recombinant; tags: N-terminal GST; chain copies: 3; dsDNA, one strand shown
# HSF1, sequence (Q00613 whole entry): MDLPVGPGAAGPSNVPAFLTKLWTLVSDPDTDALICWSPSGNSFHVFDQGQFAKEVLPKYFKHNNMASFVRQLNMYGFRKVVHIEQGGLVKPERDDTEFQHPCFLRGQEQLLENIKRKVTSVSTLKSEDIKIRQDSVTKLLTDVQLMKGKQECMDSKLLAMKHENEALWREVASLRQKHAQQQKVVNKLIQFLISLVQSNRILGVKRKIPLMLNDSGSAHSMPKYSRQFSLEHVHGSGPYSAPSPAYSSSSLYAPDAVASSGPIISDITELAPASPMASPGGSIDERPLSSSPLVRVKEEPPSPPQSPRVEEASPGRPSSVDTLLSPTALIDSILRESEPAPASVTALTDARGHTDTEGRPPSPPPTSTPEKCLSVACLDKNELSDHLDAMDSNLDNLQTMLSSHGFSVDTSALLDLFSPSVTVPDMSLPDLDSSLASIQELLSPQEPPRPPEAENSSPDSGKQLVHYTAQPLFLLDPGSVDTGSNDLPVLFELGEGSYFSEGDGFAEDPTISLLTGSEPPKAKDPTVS
# Outline: as §1
# SPIC = molecular target: T2, SPIC (Homo sapiens, UniProt Q8N5J4 1-248); conditions: protein: recombinant; tags: N-terminal GST; dsDNA, one strand shown
# T2 sequence: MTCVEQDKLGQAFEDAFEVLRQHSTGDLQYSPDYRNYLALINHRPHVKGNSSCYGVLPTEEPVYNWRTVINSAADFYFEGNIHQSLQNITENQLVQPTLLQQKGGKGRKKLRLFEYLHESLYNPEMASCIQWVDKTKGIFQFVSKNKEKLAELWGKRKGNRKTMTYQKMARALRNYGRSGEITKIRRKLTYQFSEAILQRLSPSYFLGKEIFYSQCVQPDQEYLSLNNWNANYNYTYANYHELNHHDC
# Outline: as §1
# ELF4 = ELF4 (Homo sapiens, UniProt Q99607 1-663); conditions: protein: recombinant; tags: N-terminal GST; dsDNA, one strand shown
# ELF4, sequence (Q99607 whole entry): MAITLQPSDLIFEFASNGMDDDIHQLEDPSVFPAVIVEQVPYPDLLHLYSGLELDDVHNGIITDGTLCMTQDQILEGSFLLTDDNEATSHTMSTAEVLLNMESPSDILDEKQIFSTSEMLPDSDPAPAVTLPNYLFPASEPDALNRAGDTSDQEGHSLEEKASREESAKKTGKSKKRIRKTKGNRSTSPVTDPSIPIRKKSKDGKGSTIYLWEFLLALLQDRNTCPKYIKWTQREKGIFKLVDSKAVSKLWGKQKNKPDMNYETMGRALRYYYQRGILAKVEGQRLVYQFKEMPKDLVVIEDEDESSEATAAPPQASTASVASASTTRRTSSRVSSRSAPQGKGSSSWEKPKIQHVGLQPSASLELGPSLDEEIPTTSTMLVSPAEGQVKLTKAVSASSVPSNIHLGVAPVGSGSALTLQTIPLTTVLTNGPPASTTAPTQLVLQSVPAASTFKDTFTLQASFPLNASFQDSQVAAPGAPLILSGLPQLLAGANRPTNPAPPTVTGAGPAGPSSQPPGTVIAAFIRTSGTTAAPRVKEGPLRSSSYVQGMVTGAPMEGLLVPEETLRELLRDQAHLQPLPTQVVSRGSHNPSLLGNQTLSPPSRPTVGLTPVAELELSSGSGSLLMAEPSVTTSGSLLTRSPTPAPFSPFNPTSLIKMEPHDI
# Outline: as §1
# ELK4 = molecular target: T3, ELK4 (Homo sapiens, UniProt P28324-2 1-405); conditions: protein: recombinant; tags: N-terminal GST; dsDNA, one strand shown
# T3 sequence: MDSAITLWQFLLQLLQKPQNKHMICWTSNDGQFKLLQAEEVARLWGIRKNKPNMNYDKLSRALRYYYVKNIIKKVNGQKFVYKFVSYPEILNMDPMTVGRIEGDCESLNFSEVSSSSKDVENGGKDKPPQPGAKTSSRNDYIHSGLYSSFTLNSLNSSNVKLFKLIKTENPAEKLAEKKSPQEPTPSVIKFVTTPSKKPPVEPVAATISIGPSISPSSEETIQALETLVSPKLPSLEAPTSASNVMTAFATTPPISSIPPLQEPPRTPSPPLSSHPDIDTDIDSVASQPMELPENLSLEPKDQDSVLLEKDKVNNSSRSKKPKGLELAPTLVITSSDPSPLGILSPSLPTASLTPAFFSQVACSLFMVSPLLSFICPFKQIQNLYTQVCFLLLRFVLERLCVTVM
# Outline: as §1
# ETV2 = molecular target: T4, ETV2 (Homo sapiens, UniProt O00321 1-342); conditions: protein: recombinant; tags: N-terminal GST; dsDNA, one strand shown
# T4 sequence: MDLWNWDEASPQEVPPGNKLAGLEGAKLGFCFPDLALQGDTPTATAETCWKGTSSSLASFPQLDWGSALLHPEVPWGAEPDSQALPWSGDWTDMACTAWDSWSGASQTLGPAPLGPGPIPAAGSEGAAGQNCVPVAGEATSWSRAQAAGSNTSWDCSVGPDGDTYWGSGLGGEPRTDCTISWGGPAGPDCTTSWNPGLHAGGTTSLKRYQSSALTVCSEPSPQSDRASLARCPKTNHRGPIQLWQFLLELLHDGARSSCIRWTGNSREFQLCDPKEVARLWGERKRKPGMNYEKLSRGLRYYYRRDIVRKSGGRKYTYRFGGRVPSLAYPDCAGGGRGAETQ
# Outline: as §1
# ELF3 = molecular target: T5, ELF3 (Homo sapiens, UniProt P78545 1-371); conditions: protein: recombinant; tags: N-terminal GST; dsDNA, one strand shown
# T5 sequence: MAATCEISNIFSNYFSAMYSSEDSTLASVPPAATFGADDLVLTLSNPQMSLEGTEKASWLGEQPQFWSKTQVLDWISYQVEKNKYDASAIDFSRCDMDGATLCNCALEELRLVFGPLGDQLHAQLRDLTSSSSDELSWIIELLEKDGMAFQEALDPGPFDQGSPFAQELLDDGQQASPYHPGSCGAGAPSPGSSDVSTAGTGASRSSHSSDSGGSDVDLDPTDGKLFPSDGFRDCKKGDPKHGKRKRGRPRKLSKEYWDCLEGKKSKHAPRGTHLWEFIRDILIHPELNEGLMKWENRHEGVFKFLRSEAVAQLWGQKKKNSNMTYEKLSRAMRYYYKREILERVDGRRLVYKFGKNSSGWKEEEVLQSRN
# Outline: as §1
# CRX = CRX (Homo sapiens, UniProt O43186 1-299); conditions: protein: recombinant; tags: N-terminal GST; dsDNA, one strand shown
# CRX, sequence (O43186 whole entry): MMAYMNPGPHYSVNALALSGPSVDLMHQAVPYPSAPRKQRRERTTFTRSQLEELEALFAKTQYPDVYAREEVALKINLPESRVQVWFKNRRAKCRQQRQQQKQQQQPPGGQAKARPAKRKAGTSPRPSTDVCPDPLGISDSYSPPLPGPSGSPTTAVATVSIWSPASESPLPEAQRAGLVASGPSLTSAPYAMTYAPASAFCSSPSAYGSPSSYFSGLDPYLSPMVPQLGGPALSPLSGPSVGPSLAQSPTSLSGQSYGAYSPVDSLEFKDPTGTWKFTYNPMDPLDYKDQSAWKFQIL
# Outline: as §1
# ETV1 = ETV1 (Homo sapiens, UniProt P50549 1-477); conditions: protein: recombinant; tags: N-terminal GST; dsDNA, one strand shown
# ETV1, sequence (P50549 whole entry): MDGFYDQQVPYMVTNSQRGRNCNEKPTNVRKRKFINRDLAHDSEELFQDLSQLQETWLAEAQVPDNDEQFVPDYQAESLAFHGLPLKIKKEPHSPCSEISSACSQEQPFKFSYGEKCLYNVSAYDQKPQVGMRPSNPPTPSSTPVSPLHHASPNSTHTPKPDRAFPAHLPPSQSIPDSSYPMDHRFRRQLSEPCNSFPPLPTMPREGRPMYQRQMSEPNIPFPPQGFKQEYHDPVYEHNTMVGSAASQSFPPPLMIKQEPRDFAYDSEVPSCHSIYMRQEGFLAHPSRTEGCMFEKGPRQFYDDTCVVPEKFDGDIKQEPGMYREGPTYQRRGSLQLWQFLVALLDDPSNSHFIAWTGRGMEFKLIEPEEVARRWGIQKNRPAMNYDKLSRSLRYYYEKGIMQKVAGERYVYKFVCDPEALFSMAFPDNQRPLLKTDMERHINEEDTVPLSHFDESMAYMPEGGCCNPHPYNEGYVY
# Outline: as §1
sequence,measurement,setting,value
TCCCCT,binding signal,FEV,"1.71 fold enrichment (6-mer frequency, TF over GST control)"
same,binding signal,ETV5,"1.72 fold enrichment (6-mer frequency, TF over GST control)"
same,binding signal,HSF1,"1.56 fold enrichment (6-mer frequency, TF over GST control)"
same,binding signal,SPIC,"1.88 fold enrichment (6-mer frequency, TF over GST control)"
same,binding signal,ELF4,"1.83 fold enrichment (6-mer frequency, TF over GST control)"
same,binding signal,ELK4,"1.55 fold enrichment (6-mer frequency, TF over GST control)"
same,binding signal,ETV2,"1.57 fold enrichment (6-mer frequency, TF over GST control)"
same,binding signal,ELF3,"1.78 fold enrichment (6-mer frequency, TF over GST control)"
same,binding signal,CRX,"1.92 fold enrichment (6-mer frequency, TF over GST control)"
same,binding signal,ETV1,"1.75 fold enrichment (6-mer frequency, TF over GST control)"
